Reference: article PMC7862700, “An all-to-all approach to the identification of sequence-specific readers for epigenetic DNA modifications on cytosine”

Assays:
Test in all cases: DAPPL (digital affinity profiling via proximity ligation, sequencing); 10 mM Tris-HCl pH 7.5, 50 mM NaCl, 1 mM DTT, 4% glycerol, room temperature, 30 min; GST-TFs on glutathione beads, 16-mer random dsDNA library, 0.1% formaldehyde crosslink after washing; high values mean tight binding
Settings in all cases: protein: recombinant; tags: N-terminal GST; dsDNA, one strand shown
ERF = target: T1, ERF (Homo sapiens, UniProt P50548 1-548)
T1 sequence: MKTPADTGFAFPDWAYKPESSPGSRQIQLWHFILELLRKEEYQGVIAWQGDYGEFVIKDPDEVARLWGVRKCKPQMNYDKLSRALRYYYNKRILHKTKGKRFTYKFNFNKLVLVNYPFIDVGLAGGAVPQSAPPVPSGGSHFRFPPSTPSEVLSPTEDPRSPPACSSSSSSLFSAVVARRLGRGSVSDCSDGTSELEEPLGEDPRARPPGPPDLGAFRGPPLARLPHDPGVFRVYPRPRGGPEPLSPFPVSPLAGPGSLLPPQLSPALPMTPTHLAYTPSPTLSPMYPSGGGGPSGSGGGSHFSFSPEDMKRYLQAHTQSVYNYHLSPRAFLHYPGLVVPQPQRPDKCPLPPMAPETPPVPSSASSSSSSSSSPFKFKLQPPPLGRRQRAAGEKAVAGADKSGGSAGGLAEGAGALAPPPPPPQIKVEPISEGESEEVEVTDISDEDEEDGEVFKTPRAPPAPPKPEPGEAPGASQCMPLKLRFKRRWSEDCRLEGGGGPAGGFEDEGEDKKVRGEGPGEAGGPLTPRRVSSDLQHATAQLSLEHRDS
Outline: (§1)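 Sequencing on an Illumina NextSeq500 followed washing, crosslinking with 0.1% formaldehyde, proximity ligation (BsaI/T4 ligase, 1 h, 37 °C) and PCR amplification of pools that had been incubated for 30 min at room temperature with 200 nmole of a random double-stranded 16-mer DNA library in Tris/NaCl/DTT/glycerol buffer. Each pool held DNA-barcoded human transcription factors, expressed in yeast as GST fusions and captured on glutathione beads, plus a tag-only sample. Binding signal is a hexamer's read frequency for a factor divided by its frequency in the tag-only sample.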

ETV3L = target: T2, ETV3L (Homo sapiens, UniProt Q6ZN32 1-361)
T2 sequence: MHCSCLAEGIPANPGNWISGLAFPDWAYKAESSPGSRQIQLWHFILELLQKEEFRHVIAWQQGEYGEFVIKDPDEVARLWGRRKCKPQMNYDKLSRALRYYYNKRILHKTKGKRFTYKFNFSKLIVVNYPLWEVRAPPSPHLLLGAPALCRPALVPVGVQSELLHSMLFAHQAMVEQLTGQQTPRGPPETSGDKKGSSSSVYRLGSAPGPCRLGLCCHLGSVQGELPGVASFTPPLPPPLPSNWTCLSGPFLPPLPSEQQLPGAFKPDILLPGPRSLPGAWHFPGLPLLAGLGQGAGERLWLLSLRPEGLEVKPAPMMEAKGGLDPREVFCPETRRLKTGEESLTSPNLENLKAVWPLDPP
Outline: as §1

ETS2 = target: T3, ETS2 (Homo sapiens, UniProt P15036 1-469)
T3 sequence: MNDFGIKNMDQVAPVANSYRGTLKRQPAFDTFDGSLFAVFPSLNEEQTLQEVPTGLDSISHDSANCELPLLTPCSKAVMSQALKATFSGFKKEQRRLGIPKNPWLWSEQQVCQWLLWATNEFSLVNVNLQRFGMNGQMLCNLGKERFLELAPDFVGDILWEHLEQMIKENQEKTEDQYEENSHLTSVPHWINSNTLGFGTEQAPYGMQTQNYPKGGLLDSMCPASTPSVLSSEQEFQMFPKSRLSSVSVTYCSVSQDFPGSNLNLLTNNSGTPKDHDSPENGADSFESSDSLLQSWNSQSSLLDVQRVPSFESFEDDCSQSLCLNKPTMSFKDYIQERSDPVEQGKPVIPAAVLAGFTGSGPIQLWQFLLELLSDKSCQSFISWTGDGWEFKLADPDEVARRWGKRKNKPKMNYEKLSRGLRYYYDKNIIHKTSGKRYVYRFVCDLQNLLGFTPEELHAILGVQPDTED
Outline: as §1

SPDEF = target: T4, SPDEF (Homo sapiens, UniProt O95238 1-335)
T4 sequence: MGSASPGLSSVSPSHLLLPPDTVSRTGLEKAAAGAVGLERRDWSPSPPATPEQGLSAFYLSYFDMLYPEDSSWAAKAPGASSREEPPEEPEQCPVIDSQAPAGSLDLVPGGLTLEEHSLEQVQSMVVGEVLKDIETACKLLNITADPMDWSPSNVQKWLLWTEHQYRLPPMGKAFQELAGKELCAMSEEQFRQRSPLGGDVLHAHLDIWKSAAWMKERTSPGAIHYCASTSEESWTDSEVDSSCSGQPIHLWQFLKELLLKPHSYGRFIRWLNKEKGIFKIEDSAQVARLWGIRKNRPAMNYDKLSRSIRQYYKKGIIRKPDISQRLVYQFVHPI
Outline: as §1

ETV7 = target: T5, ETV7 (Homo sapiens, UniProt Q9Y603 1-341)
T5 sequence: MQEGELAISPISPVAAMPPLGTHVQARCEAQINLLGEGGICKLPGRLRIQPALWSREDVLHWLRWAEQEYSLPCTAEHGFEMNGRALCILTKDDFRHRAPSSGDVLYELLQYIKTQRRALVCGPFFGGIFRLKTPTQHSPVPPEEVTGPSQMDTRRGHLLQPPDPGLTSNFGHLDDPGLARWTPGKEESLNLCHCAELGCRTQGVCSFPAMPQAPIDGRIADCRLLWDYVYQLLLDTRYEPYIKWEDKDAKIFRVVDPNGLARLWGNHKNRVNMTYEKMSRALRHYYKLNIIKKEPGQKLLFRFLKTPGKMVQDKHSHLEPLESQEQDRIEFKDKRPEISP
Outline: as §1

ELF5 = target: T6, ELF5 (Homo sapiens, UniProt Q9UKW6-2 1-255)
T6 sequence: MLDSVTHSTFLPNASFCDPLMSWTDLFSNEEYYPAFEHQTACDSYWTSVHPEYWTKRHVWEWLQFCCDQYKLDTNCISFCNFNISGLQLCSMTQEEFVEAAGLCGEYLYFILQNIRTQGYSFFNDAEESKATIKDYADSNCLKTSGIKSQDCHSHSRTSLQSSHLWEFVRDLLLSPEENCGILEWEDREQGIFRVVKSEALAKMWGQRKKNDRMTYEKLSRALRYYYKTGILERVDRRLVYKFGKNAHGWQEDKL
Outline: as §1

ETV3 = target: T7, ETV3 (Homo sapiens, UniProt P41162-2 1-143)
T7 sequence: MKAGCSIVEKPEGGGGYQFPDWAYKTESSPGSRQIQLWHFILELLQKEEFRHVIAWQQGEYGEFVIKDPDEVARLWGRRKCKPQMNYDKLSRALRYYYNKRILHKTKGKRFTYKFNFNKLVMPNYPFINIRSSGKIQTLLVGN
Outline: as §1

ETV6 = ETV6 (Homo sapiens, UniProt P41212 1-452)
Chain of ETV6 (P41212 whole entry): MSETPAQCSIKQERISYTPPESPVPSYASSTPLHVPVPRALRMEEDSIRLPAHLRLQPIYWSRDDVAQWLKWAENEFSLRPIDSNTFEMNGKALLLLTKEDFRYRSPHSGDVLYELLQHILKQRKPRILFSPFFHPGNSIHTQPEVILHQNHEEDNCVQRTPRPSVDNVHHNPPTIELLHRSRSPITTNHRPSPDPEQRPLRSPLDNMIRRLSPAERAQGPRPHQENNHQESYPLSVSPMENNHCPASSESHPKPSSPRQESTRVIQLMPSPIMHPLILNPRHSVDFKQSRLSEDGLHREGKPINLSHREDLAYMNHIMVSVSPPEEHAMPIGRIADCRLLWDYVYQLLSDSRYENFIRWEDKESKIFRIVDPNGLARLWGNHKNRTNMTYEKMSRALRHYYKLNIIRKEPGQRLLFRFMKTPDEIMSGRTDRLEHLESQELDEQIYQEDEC
Outline: as §1

Sequence: TCCCGT
- binding signal (ERF): 1.4 fold enrichment (6-mer frequency, TF over GST control)
- binding signal (ETV3L): 1.29 fold enrichment (6-mer frequency, TF over GST control)
- binding signal (ETS2): 1.34 fold enrichment (6-mer frequency, TF over GST control)
- binding signal (SPDEF): 1.44 fold enrichment (6-mer frequency, TF over GST control)
- binding signal (ETV7): 1.32 fold enrichment (6-mer frequency, TF over GST control)
- binding signal (ELF5): 1.6 fold enrichment (6-mer frequency, TF over GST control)
- binding signal (ETV3): 1.27 fold enrichment (6-mer frequency, TF over GST control)
- binding signal (ETV6): 1.3 fold enrichment (6-mer frequency, TF over GST control)

Sequence: AATAAC
- binding signal (ERF): 1.33 fold enrichment (6-mer frequency, TF over GST control)
- binding signal (ETV3L): 1.22 fold enrichment (6-mer frequency, TF over GST control)
- binding signal (ETS2): 1.27 fold enrichment (6-mer frequency, TF over GST control)
- binding signal (SPDEF): 1.21 fold enrichment (6-mer frequency, TF over GST control)
- binding signal (ETV7): 1.25 fold enrichment (6-mer frequency, TF over GST control)
- binding signal (ELF5): 1.31 fold enrichment (6-mer frequency, TF over GST control)
- binding signal (ETV3): 1.23 fold enrichment (6-mer frequency, TF over GST control)
- binding signal (ETV6): 1.36 fold enrichment (6-mer frequency, TF over GST control)

Sequence: TAAATA
- binding signal (ERF): 1.21 fold enrichment (6-mer frequency, TF over GST control)
- binding signal (ETV3L): 1.27 fold enrichment (6-mer frequency, TF over GST control)
- binding signal (ETS2): 1.27 fold enrichment (6-mer frequency, TF over GST control)
- binding signal (SPDEF): 1.15 fold enrichment (6-mer frequency, TF over GST control)
- binding signal (ETV7): 1.31 fold enrichment (6-mer frequency, TF over GST control)
- binding signal (ELF5): 1.16 fold enrichment (6-mer frequency, TF over GST control)
- binding signal (ETV3): 1.28 fold enrichment (6-mer frequency, TF over GST control)
- binding signal (ETV6): 1.32 fold enrichment (6-mer frequency, TF over GST control)

Sequence: AACTAT
- binding signal (ERF): 1.17 fold enrichment (6-mer frequency, TF over GST control)
- binding signal (ETV3L): 1.28 fold enrichment (6-mer frequency, TF over GST control)
- binding signal (ETS2): 1.45 fold enrichment (6-mer frequency, TF over GST control)
- binding signal (SPDEF): 1.42 fold enrichment (6-mer frequency, TF over GST control)
- binding signal (ETV7): 1.38 fold enrichment (6-mer frequency, TF over GST control)
- binding signal (ELF5): 1.45 fold enrichment (6-mer frequency, TF over GST control)
- binding signal (ETV3): 1.28 fold enrichment (6-mer frequency, TF over GST control)
- binding signal (ETV6): 1.33 fold enrichment (6-mer frequency, TF over GST control)

Sequence: CACTTC
- binding signal (ERF): 3.07 fold enrichment (6-mer frequency, TF over GST control)
- binding signal (ETV3L): 3.63 fold enrichment (6-mer frequency, TF over GST control)
- binding signal (ETS2): 3.66 fold enrichment (6-mer frequency, TF over GST control)
- binding signal (SPDEF): 3.55 fold enrichment (6-mer frequency, TF over GST control)
- binding signal (ETV7): 3.64 fold enrichment (6-mer frequency, TF over GST control)
- binding signal (ELF5): 4.43 fold enrichment (6-mer frequency, TF over GST control)
- binding signal (ETV3): 3.65 fold enrichment (6-mer frequency, TF over GST control)
- binding signal (ETV6): 4.24 fold enrichment (6-mer frequency, TF over GST control)

Sequence: ACCCAC
- binding signal (ERF): 1.2 fold enrichment (6-mer frequency, TF over GST control)
- binding signal (ETV3L): 1.02 fold enrichment (6-mer frequency, TF over GST control)
- binding signal (ETS2): 1.15 fold enrichment (6-mer frequency, TF over GST control)
- binding signal (SPDEF): 1.21 fold enrichment (6-mer frequency, TF over GST control)
- binding signal (ETV7): 1.18 fold enrichment (6-mer frequency, TF over GST control)
- binding signal (ELF5): 1.19 fold enrichment (6-mer frequency, TF over GST control)
- binding signal (ETV3): 1.13 fold enrichment (6-mer frequency, TF over GST control)
- binding signal (ETV6): 1.2 fold enrichment (6-mer frequency, TF over GST control)

Sequence: GATTTG
- binding signal (ERF): 1.12 fold enrichment (6-mer frequency, TF over GST control)
- binding signal (ETV3L): 1.18 fold enrichment (6-mer frequency, TF over GST control)
- binding signal (ETS2): 1.14 fold enrichment (6-mer frequency, TF over GST control)
- binding signal (SPDEF): 1.19 fold enrichment (6-mer frequency, TF over GST control)
- binding signal (ETV7): 1.15 fold enrichment (6-mer frequency, TF over GST control)
- binding signal (ELF5): 1.05 fold enrichment (6-mer frequency, TF over GST control)
- binding signal (ETV3): 1.1 fold enrichment (6-mer frequency, TF over GST control)
- binding signal (ETV6): 1.09 fold enrichment (6-mer frequency, TF over GST control)

Sequence: TGCGGA
- binding signal (ERF): 1.14 fold enrichment (6-mer frequency, TF over GST control)
- binding signal (ETV3L): 1.3 fold enrichment (6-mer frequency, TF over GST control)
- binding signal (ETS2): 1.35 fold enrichment (6-mer frequency, TF over GST control)
- binding signal (SPDEF): 1.38 fold enrichment (6-mer frequency, TF over GST control)
- binding signal (ETV7): 1.22 fold enrichment (6-mer frequency, TF over GST control)
- binding signal (ELF5): 1.46 fold enrichment (6-mer frequency, TF over GST control)
- binding signal (ETV3): 1.54 fold enrichment (6-mer frequency, TF over GST control)
- binding signal (ETV6): 1.34 fold enrichment (6-mer frequency, TF over GST control)
